Source: PubChem
A selection: hits, their analogues and other compounds. The true share with any hit is near 14%.
HCV inhibitor – blocks hepatitis C virus; Huh7.5.1 HCVcc-Cre infection, luciferase reporter, 44 h; 340,000 compounds, 3.4% hits; AID 651820; Potency, µM (highest dose often 41.8 µM), for the others: at the highest dose activity change, negative = inhibition, usual class: inhibitors; note: potency is the fitted concentration of half-maximal effect
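Reporter virus HCVcc-Cre (~0.5 moi) infects cells exposed to compound; seeding density 1,000 cells/well with 4 h settling beforehand. Luminescence, 15 sec read, taken 44 h post-infection following a 15 min RT substrate incubation.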
Pf growth 96h – inhibits malaria parasite growth, 96 h. 320,000 compounds, 6.9% hits. AID 504834. Potency, µM (series often up to 28.7 µM), for the others: top-dose activity change, negative = inhibition, usual class: inhibitors. P. falciparum luciferase reporter growth, 96 h; note: potency is the fitted concentration of half-maximal effect
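Two-generation exposure (96 h) targets delayed-death phenotype. Reporter parasites carrying integrated firefly luciferase, in red cells at 2% hematocrit and 0.05% parasitemia final, kept at 37 C, 5% CO2; luminescence loss indicates inhibition.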
LASV entry inh – blocks Lassa virus binding to or entry into cells; Lassa virus pseudotype entry inhibition, cell reporter; Potency, µM (series often up to 37.9 µM), inactives show top-dose activity change, negative = inhibition, most hits filed as inhibitors; 300,000 compounds, 1.2% hits; AID 540256; calls by dose curve; tested in HEK293 cells; note: potency is the fitted concentration of half-maximal effect; nearly all actives have a fitted effect of over 50% in size
Pf growth 48h – inhibits P. falciparum growth in the first generation, 48 h; 310,000 compounds, 5.9% hits; P. falciparum luciferase growth in erythrocytes, 48 h; Potency, µM (titrated, usually from 28.7 µM), inactives show top-dose activity change, negative = inhibition, usual class: inhibitors; note: potency is the fitted concentration of half-maximal effect
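Compounds are pin-transferred into medium, infected erythrocytes (2% hematocrit, 0.1% parasitemia final) are added, and plates sit one parasite generation at 37 C in 5% CO2. Detection reagent is then added and luminescence measured.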
HCMV antiviral – blocks human cytomegalovirus replication; 410,000 compounds, 4.5% hits; HFF cells, HCMV-luciferase reporter, 72 h; active compounds read low; activity change, negative = inhibition, % at 57.5 µM; in the data active = activity change below about -60%; inconclusive = no clear call, values can overlap the other calls; inactive = above about -39%
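Two-dose cell screen: HFF monolayers treated with compounds and infected with luciferase-expressing HCMV at 1 PFU/cell, 72 h at 37C, then lysed for luciferase measurement.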
Marburg entry inh – inhibitors of Marburg virus binding or cell entry | Marburg virus pseudotyped entry inhibition, cell reporter | Potency, µM (series often up to 37.8 µM), for inactives: top-dose activity change, negative = inhibition, most hits filed as inhibitors | 300,000 compounds, 1.8% hits; calls by dose curve; tested in HEK293 cells; note: potency is the fitted concentration of half-maximal effect
Numbers without * were called inactive; ? = inconclusive; nt = not tested or not shown; [ ] = remark or other dose. Unless noted, calls come from the whole dose curve; as a rule, active = well fitted inhibition curve with a large enough effect; inconclusive = small, poorly fitted or top-dose-only effect, or another doubt; inactive = no such curve, though single readings can be large or run the other way. % is set by controls: 0 for no effect and ±100 for the full control effect.

SMILES	HCV inhibitor	Pf growth 96h	LASV entry inh	Pf growth 48h	HCMV antiviral	Marburg entry inh
CCN(CC)C(=O)C1CCN(c2nnc(C)c3c(C)n(-c4ccc(Cl)cc4)nc23)CC1	nt	nt	6%[46.1 µM]	nt	6	nt
CCCC(=O)N(c1ccc2oc(C)c(C(C)=O)c2c1)S(=O)(=O)c1ccc(CC)cc1	nt	nt	?	nt	-93*	nt
CC1(C)N=C(N)N=C(N)N1c1ccc(OCC(=O)N2CCOCC2)c(Cl)c1	nt	nt	nt	nt	-101*	nt
Cc1ccc(-c2[nH]nc(N)c2N=Nc2cccc(Cl)c2C)cc1	?	-81%	?	?	-28	20µM*
CCC1OC(C)Cc2[nH][nH]c(=O)c21 (stereo not drawn)	nt	nt	nt	nt	-3	nt
CC(CCc1ccccc1)NC(=S)NC(=O)c1ccco1 (stereo not drawn)	-3%	?	?	7%[5.75 µM]	-39	15%[46.1 µM]
CC1CCC(C(C)C)C(OC(=O)COC(=O)c2ccccc2N)C1 (stereo not drawn)	9%	?	?	?	-16	-4%
Cc1cc(OCCn2ccnc2)cc(C(C)C)c1	?	36%	-6%	-22%	0	-5%
CCC[C@H]1[C@@H](NC(=O)Nc2ccc(Cl)cc2)CC[C@@]23CCCN2C(=O)CCC[C@@H]13	nt	nt	nt	nt	-14	nt
C(=C\c1ccccn1)/c1ccccn1	-18%	130%	6%	121%	80	7%[46.1 µM]
C=CCNc1nc2c(c(=O)n(C)c(=O)n2C)n1Cc1ccc(F)cc1	6.3µM*	-21%	nt	-8%	-79*	nt
COc1ccc(-c2nn(-c3ccccc3)cc2/C=N/n2cnnc2)cc1OC	?	-14%	1%	?	-1	3%
Cc1cc2oc(=O)c(CC(=O)O)c(C)c2c2occ(-c3ccc(F)cc3)c12	nt	nt	20%[46.1 µM]	nt	28	?
Cc1ccc(C)c(COC(=O)c2cc(S(=O)(=O)N3CCCCC3)ccc2N2CCOCC2)c1	0%	?	7.1µM*	15µM*	-8	?
O=C(/C=C/Nc1ccc(F)cc1)c1cccs1	4%	nt	?	nt	17	11µM*
COc1cccc(CN2CCN(C(=O)c3ccco3)CC2)c1	27%	0.83µM*	nt	43%	21	nt
COc1ccc2c(c1)O[C@@]1(CCCC[C@@H]1C)CC2=O	-2%	5%	nt	?	?	nt
Cc1ccc2c(c1)[C@@H]1CN(C)CC[C@@H]1N2S(=O)(=O)c1ccc(F)cc1	19%	?	4%	-18%	-12	-19%
COc1ccccc1N1CCN(CC(O)COc2ccc(S(=O)(=O)N3CCOCC3)cc2)CC1 (stereo not drawn)	?	8.3µM*	-20%	nt	-70*	?
CCN(CC)C(c1ccc(C)cc1)c1nnnn1C1CCCCC1 (stereo not drawn)	35µM*	-11%	24%	?	-34	-18%
Cc1cccc(NC(=O)CCc2ccccc2)c1	?	-23%	30%	171%	-1	17%
O=C(NCCc1ccccc1Cl)c1cc(COc2ccc(F)cc2F)on1	11µM*	nt	nt	nt	nt	nt
O=c1ccc(-c2ccccc2)nn1Cc1ccccc1F	?	13µM*	-7%[46.1 µM]	-34%	-26	?
N#Cc1c(/N=C/c2cccs2)sc2c1CCCCC2	10µM*	nt	?	354%	-28	?
Cc1ccc2oc(=O)c3cnn(CC(=O)NCCN4CCOCC4)c3c2c1	11%	9.3µM*	nt	13%	33	nt
SMILES	HCV inhibitor	Pf growth 96h	LASV entry inh	Pf growth 48h	HCMV antiviral	Marburg entry inh
CC(C)c1cc(=O)oc2c3c4c(cc12)CCCN4CCC3	?	33%	?	12µM*	-29	?
CCN(CC)c1ccc(/C=C(\C#N)c2nc(-c3cccs3)c(NC(C)=O)s2)cc1	13µM*	7.4µM*	nt	13µM*	nt	-7%
CS(=O)(=O)N(CC(=O)Nc1ccc(F)cc1F)C1CCCCC1	11%	-3%	7%[46.1 µM]	32%	-6	21%[46.1 µM]
COC(=O)[C@@H]1[C@@H](CO)[C@@H]2Cn3c(cccc3=O)[C@@H]2N1C(=O)c1ccccc1	nt	nt	nt	nt	-5	nt
Cc1nnc(NC(=O)CSc2nc(C(C)C)nc3ccccc23)s1	?	37%	?	2%	?	-23%
COc1ccc(C2=NCC(C)n3c2c2ccc(C(F)(F)F)cc2[n+]3[O-])cc1 (stereo not drawn)	nt	nt	nt	nt	3	nt
CC(Sc1ccc(Cl)cc1)C(=O)NCC(c1ccco1)N1CCCCC1 (stereo not drawn)	?	?	1%[46.1 µM]	?	-34	-28%
CCC1CN(C(=O)NCc2ccccc2)c2cc(Cl)ccc2O1 (stereo not drawn)	5.6µM*	?	-11%[46.1 µM]	-14%	-18	nt
CCOC(=O)C1=C(C)N(CCCC(=O)O)C(=O)NC1c1ccccc1OS(=O)(=O)c1ccc([N+](=O)[O-])cc1 (stereo not drawn)	16%	nt	nt	nt	-100*	nt
COc1ccc(CNC(=O)c2c(C)oc3c2C(=O)c2ccccc2C3=O)cc1	4%[8.37 µM]	3.3µM*	-14%	?	?	6%
COc1ccc(Nc2ncnc3sc(-c4ccccc4)cc23)cc1	10µM*	-2%	-4%	?	-6	15%
CCCCn1c(N)c(N(CC)C(=O)Cc2ccc(S(=O)(=O)N3CCOCC3)s2)c(=O)[nH]c1=O	31%	11%	19%	1%	-31	28%
COCCN(CCOC)C(=S)Nc1ccccc1	1.8µM*	38%	1%[46.1 µM]	0%	-16	-7%
CC(C)C[C@@H](CN1CCC[C@@H]1CN1C(=S)NC[C@@H]1Cc1ccccc1)N1C[C@H](Cc2ccc(O)cc2)N(CC2CCCCCC2)C1=S	nt	nt	nt	nt	-26	nt
O=C(CSc1ccc(-c2cccs2)nn1)NCCc1ccccc1	-16%	2.9µM*	0%	8%	-35	?
